Assay results: PubChem BioAssay (NCI)
Compounds without any hit were thinned out: in the full panel of roughly 83,000, 20% have a hit.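 Negative percent growth values reflect cell death: -40 means 40% of the cells present at the start died, and -100 means all died.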 Unmarked numbers belong to inactive results. The source made the active and inactive calls. How the source made its calls: active means growth percent below 10; inactive means the rest.

Assays:
Assay in all cases: NCI-60 one-dose screen, 48 h (100 = growth as untreated, 0 = no growth, -100 = all killed)
Settings in all cases: 10 µM unless noted
HCT-15 colon = system: HCT-15 colon
HT29 colon = system: HT29 colon
SNB-75 CNS = system: SNB-75 CNS
SNB-19 CNS = system: SNB-19 CNS
U251 CNS = system: U251 CNS
PC-3 prostate = system: PC-3 prostate
SK-MEL-5 melanoma = system: SK-MEL-5 melanoma
UACC-62 melanoma = system: UACC-62 melanoma
LOX IMVI melanoma = system: LOX IMVI melanoma
SK-MEL-28 melanoma = system: SK-MEL-28 melanoma

SMILES	growth (HCT-15 colon)	growth (HT29 colon)	growth (SNB-75 CNS)	growth (SNB-19 CNS)	growth (U251 CNS)	growth (PC-3 prostate)	growth (SK-MEL-5 melanoma)	growth (UACC-62 melanoma)	growth (LOX IMVI melanoma)	growth (SK-MEL-28 melanoma)
O=C(/C=C/c1ccccc1Cl)Nc1ncc(Cc2cc(Cl)ccc2Cl)s1	21.7%	-18% (active)	1.14% (active)	21%	16.6%	39.8%	25.7%	23.2%	35%	55.4%
Cc1cc(=O)oc2cc(OCCCOc3ccc(/C=C/C(=O)Nc4ccc(Br)cc4)cc3)ccc12	82.3%	90.8%	115%	86.9%	97.8%	81.8%	85%	94.5%	67.9%	86.6%
COc1ccc(NC(=O)CCCCCCNC(=O)C(O)(O)C(F)(F)F)cc1	67.7%	23.1%	60.2%	66.8%	39.7%	52.7%	17%	17.4%	35.2%	40%
Nc1nc(=O)n([C@H]2C[C@H](O)[C@@H](CO)O2)cc1C=O	107%	101%	122%	106%	106%	45%	101%	106%	106%	108%
CC(=O)c1cc(C(=O)N2c3ccccc3Sc3ccccc32)n2c1ccc1ccccc12	41.6%	30%	38.7%	57.8%	48.6%	46.1%	44.1%	33.9%	58.9%	61.1%
O=C1Nc2ccccc2/C1=N\c1nnc(-c2ccccc2)o1	87.2%	99.2%	59.9%	91.5%	97.8%	79%	94.3%	79.7%	102%	106%
Cc1ccc(NC(=O)/C=C/c2ccc(OCCCOc3ccc4c(C)cc(=O)oc4c3)cc2)cc1	85.5%	71.3%	-6.2% (active)	38.2%	71.6%	74.5%	76.9%	93%	68.8%	59.9%
COc1ccc2[nH]cc(-c3nn4cc(-c5ccncc5)nc4s3)c2c1	37.8%	66.6%	61.7%	75.3%	67.9%	45.7%	67.4%	63.8%	57.8%	112%
COC(=O)c1cccc(NC2=C(Cl)C(=O)C(C)=C(C)C2=O)c1	112%	105%	60.7%	87%	102%	71.9%	95.6%	85.5%	69%	110%
O=C(CCCCCCNC(=O)C(O)(O)C(F)(F)F)Nc1ccc(-c2ccccc2)cc1	9.19% (active)	4.75% (active)	40.4%	15.2%	-3.64% (active)	28.7%	-41.5% (active)	-61.4% (active)	-77.4% (active)	5.07% (active)
COC(=O)c1ccc(NC2=C(Cl)C(=O)C(C)=C(C)C2=O)cc1	40%	63.3%	64.5%	53.5%	59.4%	36.6%	44.6%	5.89% (active)	24.7%	75.9%
O=C(N/N=C/c1cc2ccccc2nc1Cl)c1cc(-c2nc3ccccc3[nH]2)nc2ccccc12	82.9%	90.3%	83.2%	95.3%	92.2%	81.6%	81.9%	75.1%	88.9%	99.2%
CCCCCCCCCCCC(=O)NC(C)(C)C(=O)N1CCCC1C(=O)NC(C)(C)C(=O)NC(C)(C)C(=O)N1CCCC1C(=O)NC(C)(C)C(=O)NC(C)(C)C(=O)N1CCCC1C(=O)NC(C)C(=O)NCCC(=O)NC(C)C(=O)NC(C)(C)C(=O)NC(C)(C)C(=O)NC(C)(C)C(=O)NCCC(=O)NC(C)(C)C(=O)NC(C)(C)C(=O)NC(C)(C)C(=O)NC(C)C(=O)NCCC(=O)O (stereo not given)	-96.5% (active)	-86.6% (active)	-89.7% (active)	-97.4% (active)	-94.7% (active)	-93% (active)	-98.5% (active)	-90.9% (active)	-92.4% (active)	-93.8% (active)
COc1ccc(C2C(C#N)=C(/N=C/c3ccc(Cl)cc3)Oc3c2sc2c(C)cccc32)cc1 (stereo not given)	18.8%	1.39% (active)	29.2%	27.9%	14.1%	19.2%	27.8%	23%	41.6%	61.8%
CCc1cc2c(cc1Cl)nc1c(=O)[nH]c(=O)nc-1n2CCOCC(C)C	47.4%	24.3%	92.5%	85%	73.9%	68.9%	34.4%	72.1%	49.8%	87%
CNC(=O)c1cc(N2CCc3cc(NC(=O)Nc4ccc(N5CCN(C)CC5)c(C(F)(F)F)c4)ccc32)ccn1	29.1%	21.8%	75.1%	81.5%	52.7%	59.7%	85.8%	104%	-77.5% (active)	7.33% (active)
COC(=O)CCSC1=C(C)C(=O)c2ccccc2C1=O	58.5%	110%	89.6%	96.5%	85.1%	72.6%	84.2%	70.9%	52.2%	106%
Nc1ccc(Nc2ncnc3sc4c(c23)CCN(Cc2ccccc2)C4)cc1	100%	101%	88.7%	97.2%	102%	89.1%	96.6%	87.8%	101%	102%
COC(=O)c1ccc(NC2=C(Cl)C(=O)c3nc(C)ccc3C2=O)cc1	22.7%	90.5%	106%	61.9%	46.9%	57.3%	68.4%	68.5%	45.1%	75.4%
O=C(/C=C/c1ccc(F)cc1)Nc1cccc2cccnc12	75.4%	105%	106%	109%	102%	98.5%	98.7%	91.8%	121%	109%
CC[C@]12C=CCN3CC[C@]4(C(=C(C(=O)OC)C1)Nc1cc5c(cc14)[C@@H]1[C@H](O5)[C@@H](O)[C@@]4(CC)CC(C(=O)OC)=C5Nc6cc(O)ccc6[C@@]56CCN1C46)C32 (stereo not given in full)	-44.6% (active)	4.53% (active)	-2.38% (active)	23.4%	8.74% (active)	20.8%	-41.5% (active)	19%	-83.8% (active)	17.4%
CC1=C(C)C(=O)C(Nc2ccc(C)c(C)c2)=C(Br)C1=O	92.3%	107%	73.2%	97.4%	102%	85%	89.1%	96.4%	-54.6% (active)	111%
COc1cc(C(=O)c2cc(C(C)=O)c3ccc(C)cn23)cc(OC)c1OC	18.9%	15.6%	6.02% (active)	40%	34%	55.6%	36.7%	17.2%	34.5%	58.1%
CCN(CC)S(=O)(=O)c1ccc(-c2nc(C(Cl)Cl)nc3cc(C)nn23)cc1	1.86% (active)	5.07% (active)	46.7%	46.2%	8.28% (active)	31.1%	78.3%	49.9%	35.6%	23.3%
Cn1ncc2c(C(=O)c3ccc(F)cc3)nc(C(C)(C)C)nc21	97.7%	104%	89.6%	95.4%	98.6%	92.5%	100%	98%	95.7%	98%
Cn1cc(-c2nn3cc(-c4ccncc4)nc3s2)c2cc(F)ccc21	38.7%	68.8%	65%	90.1%	98.3%	68.3%	87.6%	75.9%	10.5%	105%
